In paper PMC5700166 one finds binding signal data, which are given here for 27 sequences.

Holding throughout (experiment): protein-binding microarray (PBM); PBM: ~300 nM protein, 6 mM HEPES pH 7.8, 80 mM KCl, 0.5 mM EDTA, 0.5 mM EGTA, 6% glycerol, 35 ng/ul poly-dIdC, 1% milk, 1 h, room temperature; Ap Aiptasia and Nv Nematostella (sea anemones) / Co Capsaspora / Aq Amphimedon (sponge) / Dm Drosophila / Hu human; RHD is the Rel homology domain; high values mean tight binding
What all share (conditions): dsDNA, one strand shown

One assay has as its target T1, GST-Ap-NF-kB RHD (Exaiptasia pallida (Aiptasia), UniProt A0A913YAJ5 2-422).
T1 sequence: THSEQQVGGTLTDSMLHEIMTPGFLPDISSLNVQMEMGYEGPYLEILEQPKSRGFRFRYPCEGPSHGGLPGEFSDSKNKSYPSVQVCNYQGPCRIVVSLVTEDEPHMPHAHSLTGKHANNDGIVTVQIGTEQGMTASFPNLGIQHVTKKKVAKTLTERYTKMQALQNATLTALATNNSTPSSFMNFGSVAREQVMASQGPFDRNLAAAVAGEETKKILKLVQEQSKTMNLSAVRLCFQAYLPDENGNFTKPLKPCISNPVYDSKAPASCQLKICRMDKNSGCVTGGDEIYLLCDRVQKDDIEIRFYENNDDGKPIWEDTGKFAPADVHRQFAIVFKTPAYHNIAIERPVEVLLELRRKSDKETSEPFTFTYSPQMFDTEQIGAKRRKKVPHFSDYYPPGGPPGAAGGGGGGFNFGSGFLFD

Assay [1] concerns the target T2, GST-Nv-NF-kB (Cys allele) (Nematostella vectensis, UniProt E5G601 2-411).
T2 sequence: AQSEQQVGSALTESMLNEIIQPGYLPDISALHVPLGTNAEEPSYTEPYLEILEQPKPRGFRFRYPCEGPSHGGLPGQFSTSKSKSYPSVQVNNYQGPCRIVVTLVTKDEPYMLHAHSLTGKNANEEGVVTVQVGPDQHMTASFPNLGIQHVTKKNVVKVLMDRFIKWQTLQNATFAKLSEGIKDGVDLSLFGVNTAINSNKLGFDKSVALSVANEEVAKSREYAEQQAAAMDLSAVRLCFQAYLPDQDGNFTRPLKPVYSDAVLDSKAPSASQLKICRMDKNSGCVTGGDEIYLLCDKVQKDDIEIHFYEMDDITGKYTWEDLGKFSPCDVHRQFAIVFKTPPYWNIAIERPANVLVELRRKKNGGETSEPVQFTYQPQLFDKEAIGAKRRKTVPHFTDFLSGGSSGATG

The target in another assay is T3, GST-Co-NF-kB (Capsaspora owczarzaki, UniProt F1ARL5 200-546).
T3 sequence: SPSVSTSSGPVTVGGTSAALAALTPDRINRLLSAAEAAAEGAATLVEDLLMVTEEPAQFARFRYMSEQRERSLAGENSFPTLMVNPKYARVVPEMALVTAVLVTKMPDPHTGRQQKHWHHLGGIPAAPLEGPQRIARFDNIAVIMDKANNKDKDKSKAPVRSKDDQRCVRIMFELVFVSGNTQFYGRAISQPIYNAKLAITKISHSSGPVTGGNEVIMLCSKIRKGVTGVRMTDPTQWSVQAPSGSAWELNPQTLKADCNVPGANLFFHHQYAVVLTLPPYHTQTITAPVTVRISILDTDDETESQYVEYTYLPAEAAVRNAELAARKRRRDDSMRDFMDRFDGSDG

For a further assay, the target named is T4, GST-Dm-Relish (Drosophila melanogaster, UniProt Q94527 99-473).
T4 sequence: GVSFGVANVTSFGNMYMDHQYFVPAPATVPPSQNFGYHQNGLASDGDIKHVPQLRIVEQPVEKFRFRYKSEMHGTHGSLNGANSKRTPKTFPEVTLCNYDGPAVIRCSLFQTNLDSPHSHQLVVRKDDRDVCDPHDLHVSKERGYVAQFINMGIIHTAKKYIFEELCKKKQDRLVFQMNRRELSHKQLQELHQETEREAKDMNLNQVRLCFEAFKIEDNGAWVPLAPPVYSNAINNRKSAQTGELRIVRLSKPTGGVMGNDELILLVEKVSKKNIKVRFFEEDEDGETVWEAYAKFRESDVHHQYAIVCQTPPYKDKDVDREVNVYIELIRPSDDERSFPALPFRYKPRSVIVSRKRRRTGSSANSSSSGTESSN

A further assay concerns the target T5, GST-Aq-NF-kB (Amphimedon queenslandica, UniProt A9Y5G7 2-389).
T5 sequence: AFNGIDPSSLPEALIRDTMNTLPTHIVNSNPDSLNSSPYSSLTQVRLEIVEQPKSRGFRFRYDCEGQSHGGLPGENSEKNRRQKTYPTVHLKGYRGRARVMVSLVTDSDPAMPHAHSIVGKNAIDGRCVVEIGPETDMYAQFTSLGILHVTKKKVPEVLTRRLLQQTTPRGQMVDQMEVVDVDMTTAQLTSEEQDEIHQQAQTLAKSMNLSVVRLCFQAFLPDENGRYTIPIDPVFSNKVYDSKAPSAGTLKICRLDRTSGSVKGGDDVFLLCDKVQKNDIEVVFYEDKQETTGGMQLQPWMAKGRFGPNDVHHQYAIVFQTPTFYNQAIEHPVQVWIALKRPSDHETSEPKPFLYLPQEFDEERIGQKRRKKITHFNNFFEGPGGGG

Take “CCGATTAACATCAACCCTCCCCCTGATGTTAATCGGGTCTTGATTCGCTTGACGCTGCTG”: the binding signal in the assay with GST-Ap-NF-kB RHD came out at 3.89 z-score; in assay [1], 3.26 z-score; with GST-Co-NF-kB it was 4.5 z-score; with GST-Dm-Relish it was 2.76 z-score; with GST-Aq-NF-kB, 3.64 z-score.
For the sequence “CCGATTAACATCATCCCCGTGTCTGATGTTAATCGGGTCTTGATTCGCTTGACGCTGCTG”, the binding signal with GST-Ap-NF-kB RHD amounted to 2.75 z-score; in assay [1] it was 3.34 z-score; with GST-Co-NF-kB, 4.49 z-score; with GST-Dm-Relish it was 2.12 z-score; with GST-Aq-NF-kB it was 3.87 z-score.
Taken in the same sequence, the figures for “CCGATTAACATCAGGGGCAACCCTGATGTTAATCGGGTCTTGATTCGCTTGACGCTGCTG” were 2.71 z-score, 2.89 z-score, 2.31 z-score, 3.06 z-score and 5.52 z-score.
Turning to “CCGATTAACATCACGGGAATTTCTGATGTTAATCGGGTCTTGATTCGCTTGACGCTGCTG”, the binding signal was 5.46 z-score with GST-Ap-NF-kB RHD; 7.5 z-score in assay [1]; 5.53 z-score with GST-Co-NF-kB; 5.6 z-score with GST-Dm-Relish; 6.28 z-score in the assay with GST-Aq-NF-kB.
On the same counts, the results for “CCGATTAACATCAGGGGTGGGAATGATGTTAATCGGGTCTTGATTCGCTTGACGCTGCTG” are 2.31 z-score, 2.09 z-score, 3.75 z-score, 2.17 z-score and 2.94 z-score.
Taken in the same sequence, the figures for “CCGATTAACATCAGATATTTCCCTGATGTTAATCGGGTCTTGATTCGCTTGACGCTGCTG” were 3.25 z-score, 5.95 z-score, 5.03 z-score, 2.31 z-score and 6.38 z-score.
As to “CCGATTAACATCACGGGAGTTCCTGATGTTAATCGGGTCTTGATTCGCTTGACGCTGCTG”, the binding signal amounted to 3.99 z-score with GST-Ap-NF-kB RHD; 3.71 z-score in assay [1]; 1.77 z-score with GST-Co-NF-kB; 4.98 z-score in the assay with GST-Dm-Relish; 5.04 z-score with GST-Aq-NF-kB.
On the same counts, the results for “CCGATTAACATCAGGAGACTCCCTGATGTTAATCGGGTCTTGATTCGCTTGACGCTGCTG” are 2.16 z-score, 2.35 z-score, 1.37 z-score, 1.79 z-score and 5.19 z-score.
For “CCGATTAACATCACACCACCCCCTGATGTTAATCGGGTCTTGATTCGCTTGACGCTGCTG”, the binding signal with GST-Ap-NF-kB RHD is 3.79 z-score; in assay [1] it was 2.72 z-score; with GST-Co-NF-kB it was 2.88 z-score; in the assay with GST-Dm-Relish, 2.4 z-score; with GST-Aq-NF-kB, 3.3 z-score.
Taken in the same sequence, the figures for “CCGATTAACATCACAAAACTCCCTGATGTTAATCGGGTCTTGATTCGCTTGACGCTGCTG” were 4.94 z-score, 6.58 z-score, 2.13 z-score, 5.41 z-score and 6.32 z-score.
Turning to “CCGATTAACATCAGAATAACCCCTGATGTTAATCGGGTCTTGATTCGCTTGACGCTGCTG”, the binding signal with GST-Ap-NF-kB RHD is 5.37 z-score; in assay [1], 3.87 z-score; with GST-Co-NF-kB, 1.66 z-score; with GST-Dm-Relish, 3.29 z-score; with GST-Aq-NF-kB it was 4.42 z-score.
On the same counts, the results for “CCGATTAACATCAGGCCTCCCCCTGATGTTAATCGGGTCTTGATTCGCTTGACGCTGCTG” are 4.86 z-score, 4.22 z-score, 4.14 z-score, 6 z-score and 6.6 z-score.
On the same counts, the results for “CCGATTAACATCAGATGTCCCCCTGATGTTAATCGGGTCTTGATTCGCTTGACGCTGCTG” are 6.05 z-score, 5.16 z-score, 5.82 z-score, 2.8 z-score and 4.73 z-score.
On the same counts, the results for “CCGATTAACATCAAATTGCCCCCTGATGTTAATCGGGTCTTGATTCGCTTGACGCTGCTG” are 4.13 z-score, 3.94 z-score, 4.71 z-score, 3.33 z-score and 4.88 z-score.
Regarding “CCGATTAACATCAAGTACCCCCCTGATGTTAATCGGGTCTTGATTCGCTTGACGCTGCTG”, the binding signal with GST-Ap-NF-kB RHD came out at 5.57 z-score; in assay [1] it was 3.68 z-score; in the assay with GST-Co-NF-kB, 4.81 z-score; with GST-Dm-Relish it was 4.13 z-score; in the assay with GST-Aq-NF-kB it was 3.99 z-score.
Taken in the same sequence, the figures for “CCGATTAACATCACGGAAACCCCTGATGTTAATCGGGTCTTGATTCGCTTGACGCTGCTG” were 5.32 z-score, 4.37 z-score, 2.13 z-score, 7.12 z-score and 5.38 z-score.
In the case of “CCGATTAACATCAACAGGGAAAATGATGTTAATCGGGTCTTGATTCGCTTGACGCTGCTG”, the binding signal was 3.23 z-score with GST-Ap-NF-kB RHD; 4.25 z-score in assay [1]; 2.91 z-score with GST-Co-NF-kB; 1.32 z-score with GST-Dm-Relish; 3.33 z-score in the assay with GST-Aq-NF-kB.
As for “CCGATTAACATCAGAATATTCCCTGATGTTAATCGGGTCTTGATTCGCTTGACGCTGCTG”, the binding signal in the assay with GST-Ap-NF-kB RHD was determined as 5.6 z-score; in assay [1] it was 6.1 z-score; in the assay with GST-Co-NF-kB, 3.41 z-score; with GST-Dm-Relish it was 3.01 z-score; in the assay with GST-Aq-NF-kB, 5.6 z-score.
As for “CCGATTAACATCAAGGTAATCCCTGATGTTAATCGGGTCTTGATTCGCTTGACGCTGCTG”, the binding signal with GST-Ap-NF-kB RHD is 4.1 z-score; in assay [1] it was 2.08 z-score; in the assay with GST-Co-NF-kB, 1.06 z-score; in the assay with GST-Dm-Relish, 5.22 z-score; with GST-Aq-NF-kB, 3.95 z-score.
With “CCGATTAACATCACCCATCCCCCTGATGTTAATCGGGTCTTGATTCGCTTGACGCTGCTG”, the binding signal in the assay with GST-Ap-NF-kB RHD was determined as 4.59 z-score; in assay [1], 3.91 z-score; with GST-Co-NF-kB, 3.26 z-score; with GST-Dm-Relish, 2.93 z-score; in the assay with GST-Aq-NF-kB, 3.73 z-score.
Taken in the same sequence, the figures for “CCGATTAACATCAAATATTCCCATGATGTTAATCGGGTCTTGATTCGCTTGACGCTGCTG” were 4.02 z-score, 4.31 z-score, 3.51 z-score, 2.7 z-score and 3.63 z-score.
On the same counts, the results for “CCGATTAACATCAGGGATCACCCTGATGTTAATCGGGTCTTGATTCGCTTGACGCTGCTG” are 3.86 z-score, 2.9 z-score, 1.02 z-score, 6.12 z-score and 5.65 z-score.
On the same counts, the results for “CCGATTAACATCACTTGGGAAACTGATGTTAATCGGGTCTTGATTCGCTTGACGCTGCTG” are 1.38 z-score, 2.05 z-score, 2.44 z-score, 1.01 z-score and 1.18 z-score.
As to “CCGATTAACATCAGGGAATGACCTGATGTTAATCGGGTCTTGATTCGCTTGACGCTGCTG”, the binding signal in the assay with GST-Ap-NF-kB RHD came out at 2.15 z-score; in assay [1], 3.16 z-score; with GST-Co-NF-kB, 1.03 z-score; in the assay with GST-Dm-Relish it was 3.4 z-score; with GST-Aq-NF-kB, 5.79 z-score.
Taken in the same sequence, the figures for “CCGATTAACATCAACGTATTCCCTGATGTTAATCGGGTCTTGATTCGCTTGACGCTGCTG” were 3.17 z-score, 2.78 z-score, 2.86 z-score, 1.41 z-score and 1.85 z-score.
Turning to “CCGATTAACATCAGGGAATGCCATGATGTTAATCGGGTCTTGATTCGCTTGACGCTGCTG”, the binding signal with GST-Ap-NF-kB RHD turned out to be 1.69 z-score; in assay [1], 2.76 z-score; in the assay with GST-Co-NF-kB, 1.43 z-score; in the assay with GST-Dm-Relish, 2.52 z-score; with GST-Aq-NF-kB it was 3.45 z-score.
Take “CCGATTAACATCAGGAACTACCCTGATGTTAATCGGGTCTTGATTCGCTTGACGCTGCTG”: the binding signal in the assay with GST-Ap-NF-kB RHD worked out at 2.97 z-score; in assay [1] it was 2.75 z-score; with GST-Co-NF-kB, 1.33 z-score; in the assay with GST-Dm-Relish, 3.64 z-score; in the assay with GST-Aq-NF-kB, 5.04 z-score.
